# Assay results as given in PubChem BioAssay AID686978 (National Center for Advancing Translational Sciences (NCATS), 2013).
# Values joined by “and” are separate entries in the source; they are usually repeats but may differ in a detail not shown here. Identical values can stand only once. The campaign covered roughly 420,000 compounds. About 64,000 (15%) were called active. Not shown: some 27% with an inconclusive outcome. Calls follow the shape of the dose curve; as a rule, active = well fitted inhibition curve with a large enough effect; inconclusive = small, poorly fitted or top-dose-only effect; inactive = flat fitted curve, though single readings scatter. The list is a sample of the results. Entries that show only a call come without a potency. Peptide text beside a SMILES is read from it. * marks the point of attachment. Bz = O=C(c1ccccc1)*
# Assay: qHTS for Inhibitors of human tyrosyl-DNA phosphodiesterase 1 (TDP1): qHTS in cells in absence of CPT; also: nearly all actives have a fitted effect of over 55% in size
# Conditions: DT40 Tdp1-/- hTDP1 cells, no CPT, ATP luminescence, 48 h; activity change, negative = growth inhibition: at 46.2 µM (top of the series)
# In short: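 Growth kinetics read by CellTiter-Glo luminescence after ≥48 hr at 37 °C. Cells: DT40 Tdp1-/- stably carrying human TDP1, 400 per well, compound exposure in the absence of CPT (DMSO vehicle).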
# Potency is read from the fitted curve at half-maximal effect.
row,SMILES,Potency
1,C[C@H]1Cn2cnc(C(=O)N[C@H](C)c3ccccc3)c2C(=O)N1,inactive
2,Cn1c(=O)c2c(-c3ccccc3Br)n(Cc3ccccc3)cc2n(C)c1=O,18.4 µM (active)
3,COCC(=O)Nc1c(C(=O)N2CCCC2)oc2ccccc12,inactive
4,NC(=O)COc1ccc(NC(=O)c2ccccc2-c2ccccc2)cc1,inactive
5,O=C(NCc1ccc(F)cc1)C1CCC(CNc2c(N3CCOCC3)c(=O)c2=O)CC1 (configuration not stated),inactive
6,CCOC(=O)CSc1nnc(-c2ccco2)n1C,inactive
7,O=C1CCC/C=C/C[C@@H](CC(=O)N(CCO)Cc2ccccc2)C(=O)NC[C@H](c2ccccc2)O1,inactive
8,Cc1c(Nc2cc(N3CCCC(C)C3)c3nonc3c2[N+](=O)[O-])c(=O)n(-c2ccccc2)n1C (configuration not stated),inactive
9,CCn1c(C)c(C)c2cc(C(=O)N3CCN(c4cccc(C)c4C)CC3)ccc21,23.1 µM (active) and 20.6 µM (active)
10,CCOc1ccc(CNC(=O)C2CCC(=O)N2C2CCCC2)cc1OC (configuration not stated),inactive
11,COc1cc(OC)c(/C=N/NC(=O)c2ccc([N+](=O)[O-])cc2)cc1Br,inactive
12,O=C(NC(Cc1ccccc1)C(=O)N1CCCC1C(=O)O)c1ccccc1 (stereo not drawn) (Bz-Phe-Pro-OH; configuration not given here),inactive
13,Cc1noc(C)c1NC(=O)Nc1ccc2c(c1)C(=O)N([C@H](C)CO)C[C@H](C)[C@@H](CN(C)S(=O)(=O)c1cn(C)cn1)O2,inactive
14,Cn1c(=O)[nH]c(=O)c2c1nc(Br)n2CCCCSc1nc2ccccc2o1,18.4 µM (active)
15,O=C(O)CCC(=O)NCc1ccc(C(=O)O)cc1,inactive
16,COc1ccc(Nc2nc(-c3ccccc3)cs2)cc1,inactive
17,OC(COc1ccc2c(c1)CCC2)CN1CCN(c2cccc(Cl)c2)CC1 (configuration not stated),18.4 µM (active)
18,O=C(Nc1ccncc1)c1ccc([N+](=O)[O-])cc1Cl,inactive
19,COc1ccc(NC(=O)CSc2nc(N)c(-c3ccccc3)c(=O)[nH]2)cc1,inactive
20,O=C(CCC1CCCN(C(=O)c2ccc(F)c(F)c2)C1)N1CCN(c2ccccn2)CC1 (configuration not stated),18.4 µM (active)
21,Cn1cc(S(=O)(=O)Nc2ccc(Cl)cc2Cl)c(=O)n(C)c1=O,inactive
22,N#C/C(=C\c1ccccc1F)c1nc2ccccc2c(=O)[nH]1,inactive

row,SMILES,Potency
1,O=C1CC2(CCCCC2)Oc2ccc(OCC(=O)N3CCOCC3)cc21,inactive
2,O=C(CN1CCN(c2ccccc2)CC1)Nc1ccc(F)cc1,inactive
3,CCOCCCNC(=S)N1CCC(NC(=O)C2CCCCC2)CC1,inactive
4,O=S1(=O)CC(N2CCN(CCO)CC2)CN1C1CCCC1 (configuration not stated),inactive
5,COc1ccc(-c2noc(-c3ccc(C)cc3)n2)cc1,inactive
6,CC1(C(=O)O)CCCN(C(=O)/C=C/c2ccccc2)C1 (configuration not stated),inactive
7,O=C(N[C@H]1C/C=C\C(c2cccc(F)c2)N(Cc2ccccc2)C(=O)C1)OCC1c2ccccc2-c2ccccc21 (some centres not stated),20.6 µM (active)
8,Oc1ccc(-c2nncn2-c2ccccc2)cc1,inactive
9,Cc1ccc(C(=O)NC2CCN(C(=O)N3CCOCC3)CC2)cc1,inactive
10,Cn1cc([N+](=O)[O-])c(C(=O)Nc2ccc3c(c2)OCCO3)n1,inactive
11,CN(C)CCCn1c(SCCN2C(=O)c3ccccc3C2=O)nc2ccccc2c1=O,inactive
12,CCN(CC)S(=O)(=O)c1ccc(N2CCOCC2)c(C(=O)O)c1,inactive
13,C(=N/N1CCN(c2ccccc2)CC1)/c1cccs1,inactive
14,O=C(NCCCn1ccnc1)c1ccccc1F,inactive
15,CC(=O)c1sc2nc(SCC(=O)N3CCCCC3)[nH]c(=O)c2c1C,inactive
16,O=C(O)c1ccccc1C(=O)Nc1ccccc1[N+](=O)[O-],inactive
17,N/C(=N\OC(=O)CCc1ccccc1)c1ccc(Cl)cc1,inactive
18,COc1ccc(NC(=O)CCc2nnc3n(CC(C)C)c(=O)c4ccccc4n23)cc1OC,inactive
19,CCn1c(CNC(=O)c2ccc(OC)c(OC)c2)nnc1SCC(=O)Nc1ccccc1,inactive
20,O=C1c2ccccc2C(=O)N1CCc1nn[nH]n1,inactive
21,C=CCNC(=S)NNC(=O)COc1c(Cl)cc(Cl)cc1Cl,inactive
22,CSc1sc(C(=O)NNC(=O)c2ccc(Cl)cc2)c2c1C=CCC2,inactive

row,SMILES,Potency
1,CCn1c(SCC(=O)NC2CC2)nnc1-c1ccncc1,inactive
2,Cc1noc(COc2ccccc2OCc2onc(C)c2Cl)c1Cl,inactive
3,CN(c1ccccc1)S(=O)(=O)c1cccc(C(=O)NNC(=O)c2ccncc2)c1,inactive
4,CCOC(=O)/C(C#N)=C\c1c(C)cc(C)c(COC(C)=O)c1C,inactive
5,CC(=O)Nc1ccc(NC(=O)CCCNC(=O)c2ccc(Cl)cc2)cc1,inactive
6,CCNC(=O)c1ccc(OCC(=O)Nc2ccc(F)cc2)c(OC)c1,inactive
7,CN(C)c1ccnc(Nc2ccc(F)cc2)c1C#N,inactive
8,COc1ccc(CNC2CCCCC2)cc1,inactive
9,O=C(Nc1ccccc1)Oc1cccc2cccnc12,1.03 µM (active)
10,CCOCCn1c(-c2ccccc2)nc2ccccc21,18.4 µM (active)
11,COC(=O)Cc1ccc(N(Cc2ccccc2F)S(=O)(=O)c2ccc(Br)cc2)cc1,20.6 µM (active)
12,Cc1cccc(OCC(=O)NCC(=O)N/N=C/c2ccc(N(C)C)cc2)c1,inactive
13,CC1(C)NC(=O)N(CC(=O)N2CCN(S(=O)(=O)c3ccccc3F)CC2)C1=O,inactive
14,CCOC(=O)N1CCN(C(=O)c2cn(C)c3ccc(S(=O)(=O)N4CCCC4)cc3c2=O)CC1,inactive
15,Cc1cccc(N(C(=O)c2ccc(CN3CCOCC3)o2)C(C(=O)NC2CCCCC2)c2ccc(F)cc2)c1 (configuration not stated),inactive
16,CC(=O)c1ccc2c(ccc3ccccc32)c1,inactive
17,O=C(N=C1SC2CS(=O)(=O)CC2N1c1ccccc1)c1ccccc1 (configuration not stated),inactive
18,CN(C)CCSc1nc(N)c2c3c(sc2n1)COC(C)(C)C3,inactive
19,O=C(NCc1ccccc1)c1ccc(S(=O)(=O)Nc2cccc(C(F)(F)F)c2)cc1,inactive
20,CCOc1cccc(C(=O)Nc2cccnc2)c1,inactive
21,O=C(CSc1ncc(CO)n1Cc1ccc(F)cc1)NCc1ccco1,inactive
22,Cn1c2ccccc2c2cc(/C=C(\NC(=O)c3ccccc3)C(=O)NCC(=O)O)ccc21,inactive

row,SMILES,Potency
1,COc1cn(CC(=O)Nc2cccc(C)c2C)c(CN2CCCCC2)cc1=O,inactive
2,O=C(Nc1cccc(Br)c1)c1ccc2snnc2c1,inactive
3,CCn1c(CNC(=O)c2cc(OC)c(OC)c(OC)c2)cc2cc(C)ccc21,13 µM (active)
4,COC(=O)[C@@H](Cc1ccccc1)NC(=O)NCCc1ccccc1,inactive
5,O=C(Nc1nc2ccc(S(=O)(=O)N3CCCC3)cc2s1)C1CCCO1 (configuration not stated),inactive
6,O=C(/C=N/O)Nc1ccccc1,inactive
7,Cc1nc2ccccc2c(C(=O)O)c1-c1ccccn1,inactive
8,O=S1(=O)N=C(N(CCO)/N=C/c2ccccc2F)c2ccccc21,0.92 µM (active)
9,c1ccc2c(c1)CCc1snnc1-2,inactive
10,CCCSC1=C(C#N)C(c2ccccc2C)C(C(=O)OC)C(=O)N1 (configuration not stated),inactive
11,CC[C@H](C)C(=O)N[C@H]1CCCN1C(=O)/C=C/c1ccccc1,inactive
12,CCC(C)NC(=O)C1c2ccccc2C(=O)N1Cc1ccccc1 (configuration not stated),inactive
13,Cc1cc(O)c(NC(=O)c2ccc(C)c([N+](=O)[O-])c2)cc1C,inactive
14,CCNCCCNCCCNCCCNCC,3.76 µM (active)
15,COc1ccc(Nc2cc(Cl)ccc2C(=O)O)cn1,inactive
16,CC(Oc1ccc(Cl)cc1)C(=O)OCC(=O)Nc1ncc(Cl)cc1Cl (configuration not stated),inactive
17,O=C(Nc1cccc(Cl)c1)c1cncn1-c1ccc(F)cc1,inactive
18,COc1cccc(C(=O)N/N=C(\C)c2cccc(NC(=O)c3ccc(F)cc3)c2)c1OC,23.1 µM (active)
19,CN(C)C(=O)N=NC(=O)N(C)C,9.2 µM (active)
20,CC(=O)c1cc(C#N)c(SCC(=O)C(C)(C)C)nc1C,3.16 µM (active)
21,COCCNc1nc(N)c([N+](=O)[O-])c(NCCO)n1,inactive
22,CCCCCCCCCCCCCCCCO,inactive

row,SMILES,Potency
1,CC1(Oc2ccccc2-c2ccno2)CCN(Cc2ccc(-c3ccccc3)o2)C1 (configuration not stated),23.1 µM (active)
2,CCOC(=O)c1ccc(NC(=O)c2c(NCc3cccc(OC)c3)sc3c2CCC3)cc1,11.6 µM (active)
3,O=C(NCCCN1CCCCC1)c1ccc2c(c1)NC(=O)C(N1CCOCC1)S2 (configuration not stated),inactive
4,CCc1ccc(C2C(C#N)=C(N)Oc3n[nH]c(CC(=O)OC)c32)cc1 (configuration not stated),inactive
5,O=C(CSc1nnc(-c2cccnc2)n1Cc1ccco1)c1ccc(Cl)cc1,25.9 µM (active)
6,O=c1[nH]c(=O)c2nc3ccccc3nc2[nH]1,inactive
7,CCOC(=O)Cc1cc(=O)[nH]c(/N=C(\N)Nc2ccc(OC)cc2)n1,inactive
8,COc1ccc(-c2nnc(-c3ccc4ccccc4c3)o2)cc1,inactive
9,COc1ccc([C@H]2CC(=O)C=C(c3ccc(CO)cc3)C2)cc1,inactive
10,CCN(CC)S(=O)(=O)c1ccc(NC(=O)CN(c2cccc(F)c2)S(C)(=O)=O)cc1,inactive
11,COCCNC(=O)CN(Cc1ccco1)C(=O)CCC(=O)Nc1nccs1,inactive
12,N=c1ccn(CC(=O)NC(N)=O)c2ccccc12,inactive
13,Cc1noc(C)c1S(=O)(=O)Nc1ccc(C(=O)N2CCN(c3ccc(F)cc3)CC2)cc1,inactive
14,COc1cc(C(O)c2nc(-c3cccc(C(=O)O)c3)cs2)ccc1F (configuration not stated),inactive
15,O=C(O)CCCCCCCCCC[n+]1ccccc1,inactive
16,Cc1ccnc(NS(=O)(=O)c2ccc(NC(=O)c3oc4ccccc4c3C)cc2)n1,inactive
17,Cc1cccc(NC(=S)NCc2ccc3[nH]c4c(c3c2)CCCC4)c1,18.4 µM (active)
18,Cc1c(S(=O)(=O)NC(C)c2ccccc2)c(=O)n(C)c(=O)n1C (configuration not stated),inactive
19,Cc1ccc(-c2nnn(CC(=O)N(CCO)C(C(=O)NC(C)(C)C)c3ccncc3)n2)cc1 (configuration not stated),inactive
